In PubChem BioAssay (EPA / NIEHS) one finds outcome and AC50 data, which are given here for 13 compounds.

Structures are written as SMILES. Results filed as inconclusive are left out. The source made the active and inactive calls. How the source made its calls, unless noted: active means hit-call score of the fitted dose curve at least 0.9, where 1 is the maximum; inactive means score below 0.9.

Read-out in assay [1]: Tissue Factor, F3 (gene 2152)
Kind of assay: BSK_LPS_TissueFactor: BioMAP Diversity Plus: LPS Assay for Tissue Factor Biomarker Activity (AID 2283084). The settings on record: primary human HUVEC with PBMC; actives raise or lower the signal. The essentials:
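In this co-culture system of umbilical vein endothelium with PBMC, stimulated with LPS, cell-surface CD142 is detected by ELISA at 24 h. Endpoint values derive from bidirectional fitting, DMSO serving as baseline.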

Read-out in assay [2]: CD38, CD38 (gene 952)
Description: BSK_SAg_CD38: BioMAP Diversity Plus: SAg Assay for CD38 Biomarker Activity (AID 2283087). The settings on record: primary human HUVEC with PBMC; actives raise or lower the signal. The essentials:
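CD38 quantified by ELISA (fluorescence) in a superantigen-activated endothelial cell–PBMC co-culture at 24 h post-dose. Activity fitted in both directions relative to DMSO; parallel SRB and Alamar Blue cytotoxicity read-outs.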

Read-out in assay [3]: CD40, CD40 (gene 958)
Kind of assay: BSK_SAg_CD40: BioMAP Diversity Plus: SAg Assay for CD40 Biomarker Activity (AID 2283088). Particulars: primary human HUVEC with PBMC; actives raise or lower the signal. The essentials: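 Fluorescence ELISA read-out of CD40 from umbilical vein endothelium plus peripheral blood mononuclear cells, sampled 24 h after dosing. Values come from bidirectional curve fitting with DMSO as baseline.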

Read-out in assay [4]: CD69, CD69 (gene 969)
Kind of assay: BSK_SAg_CD69: BioMAP Diversity Plus: SAg Assay for CD69 Biomarker Activity (AID 2283089).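 On AC50: cell surface CD69 protein quantified by ELISA with fluorescence detection.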 The settings on record: primary human HUVEC with PBMC; actives raise or lower the signal. The essentials: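 HUVEC co-cultured with PBMC were dosed with chemical, and CD69 was measured by ELISA with fluorescence read-out 24 h later. Bidirectional curve fitting used DMSO as negative control and activity baseline.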

Read-out in assay [5]: E-selectin (Homo sapiens) (UniProt P16581)
Kind of assay: BSK_SAg_Eselectin: BioMAP Diversity Plus: SAg Assay for Eselectin Biomarker Activity (AID 2283091). The settings on record: primary human HUVEC with PBMC; actives raise or lower the signal. The essentials:
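Primary human endothelial cells and peripheral blood mononuclear cells were co-cultured and exposed to chemical for 24 hours. E-selectin levels were then quantified by ELISA, with bidirectional curve fitting normalised to DMSO controls.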

Assay [6] in a line: BSK_SAg_PBMCCytotoxicity: PBMC Cytotoxicity Assessment in the BioMAP Diversity Plus: SAg Assay (AID 2283093).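 Further: PBMC viability measured as Alamar Blue reduction fluorescence at 546/580 nm; fitted both ways against DMSO so a hit may be loss or gain of signal.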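 On AC50: PBMC superantigen activated with SEB plus TSST-1 one hour after compound addition.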 Particulars: primary human HUVEC with PBMC. The essentials: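 Alamar Blue reduction (6 h, ex/em 546/580 nm) read after 90 h culture of PBMC pre-dosed 1 h then stimulated with SEB plus TSST-1, 20 ng/mL each. Gain or loss of signal fitted relative to DMSO.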
Read-out in assay [7]: Interleukin-8 (IL8), CXCL8 (gene 3576)
Kind of assay: BSK_SAg_IL8: BioMAP Diversity Plus: SAg Assay for Interleukin-8 (IL8) Biomarker Activity (AID 2283094). Particulars: primary human HUVEC with PBMC; actives raise or lower the signal. The method, boiled down:
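ELISA readout of IL-8 from a superantigen-activated endothelial/PBMC primary human co-culture, taken 24 h post-dosing and fitted in both directions against DMSO; parallel SRB total-protein staining flags overt cytotoxicity.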

Assay [8] is described as follows: BSK_SAg_Proliferation: Cell Proliferation Assessment in the BioMAP Diversity Plus: SAg Assay (AID 2283095).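 Further: relative cell number as total protein by SRB absorbance in sub-confluent culture.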 The settings on record: primary human HUVEC with PBMC. The method, boiled down:
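Relative cell number in the endothelial cell/PBMC co-culture was quantified at 96 h by SRB staining (0.1% SRB, 10% TCA fixation, read at 560 nm). Curves were fitted in both directions relative to DMSO baseline.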

Assay [9] is described as follows: BSK_SAg_SRB: Viability Assessment in the BioMAP Diversity Plus: SAg Assay (AID 2283096).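 Further: cells read one day after compound addition; hits may be either gain or loss of signal compared with DMSO.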 Particulars: primary human HUVEC with PBMC. The method, boiled down:
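SRB absorbance at 560 nm served as the viability read-out. Cells (HUVEC plus peripheral blood mononuclear cells) were TCA-fixed and stained 24 h post-dosing; activity fitted in both directions against DMSO controls.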

Assay [10] addresses human CYP2C9, CYP2C9 (gene 1559) (UniProt P11712). Kind of assay: NVS_ADME_hCYP2C9: NovaScreen (NVS) CYP450-related Enzyme Activity (ADME) Assay for human CYP2C9 (AID 2283108; active means hit-call score of the fitted dose curve at least 0.9, where 1 is the maximum). The essentials: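 Fluorescence readout of CYP2C9 activity (SF9-expressed human enzyme) at 0.75 h. The primary screen used 10 uM in duplicate, with concentration-response follow-up for actives; acetonitrile was the negative control.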

The target in assay [11] is Cytochrome P450 2C19 (Homo sapiens) (UniProt P33261). Description: NVS_ADME_hCYP2C19: NovaScreen (NVS) CYP450-related Enzyme Activity (ADME) Assay for human CYP2C19 (AID 2283113; active means hit-call score of the fitted dose curve at least 0.9, where 1 is the maximum;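 further: potency for inhibition seen as loss of fluorescent signal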). The essentials:
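Chemicals first screened in duplicate at 10 uM against recombinant human enzyme produced in insect cells; confirmed actives then run as concentration series. Fluorogenic substrate turnover read by fluorescence after 1 h, normalised to acetonitrile.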

Assay [12] addresses human Ephrin type-A Receptor 1 (EphA1), EPHA1 (gene 2041) (UniProt P21709). Description: NVS_ENZ_hEphA1: NovaScreen (NVS) Enzymatic Assay for human Ephrin type-A Receptor 1 (EphA1) (AID 2283158; active means hit-call score of the fitted dose curve at least 0.9, where 1 is the maximum;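 further: activity is signal loss versus DMSO meaning EphA1 kinase inhibition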). The essentials:
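Biochemical kinase assay run cell-free; 1 h incubation; readout is fluorescence with mobility-shift separation of product. Concentration-response up to 50 uM for actives from a 25 uM screen.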

In assay [13] the target is human Phosphoinositide 3-kinase alpha (PI3Ka), PIK3CA (gene 5290) (UniProt P42336). Kind of assay: NVS_ENZ_hPI3Ka: NovaScreen (NVS) Enzymatic Assay for human Phosphoinositide 3-kinase alpha (PI3Ka) (AID 2283196; active means hit-call score of the fitted dose curve at least 0.9, where 1 is the maximum). The essentials: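 Recombinant human PI3Kα with fluorescent substrate, 1 h, product separated by electrophoretic mobility shift; 25 uM duplicate screen, hits (e.g., 30% inhibition) retested singly up to 50 uM; loss of signal vs DMSO.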
human Phosphoinositide 3-kinase alpha (PI3Ka), PIK3CA (gene 5290), sequence (P42336 whole entry, looked up): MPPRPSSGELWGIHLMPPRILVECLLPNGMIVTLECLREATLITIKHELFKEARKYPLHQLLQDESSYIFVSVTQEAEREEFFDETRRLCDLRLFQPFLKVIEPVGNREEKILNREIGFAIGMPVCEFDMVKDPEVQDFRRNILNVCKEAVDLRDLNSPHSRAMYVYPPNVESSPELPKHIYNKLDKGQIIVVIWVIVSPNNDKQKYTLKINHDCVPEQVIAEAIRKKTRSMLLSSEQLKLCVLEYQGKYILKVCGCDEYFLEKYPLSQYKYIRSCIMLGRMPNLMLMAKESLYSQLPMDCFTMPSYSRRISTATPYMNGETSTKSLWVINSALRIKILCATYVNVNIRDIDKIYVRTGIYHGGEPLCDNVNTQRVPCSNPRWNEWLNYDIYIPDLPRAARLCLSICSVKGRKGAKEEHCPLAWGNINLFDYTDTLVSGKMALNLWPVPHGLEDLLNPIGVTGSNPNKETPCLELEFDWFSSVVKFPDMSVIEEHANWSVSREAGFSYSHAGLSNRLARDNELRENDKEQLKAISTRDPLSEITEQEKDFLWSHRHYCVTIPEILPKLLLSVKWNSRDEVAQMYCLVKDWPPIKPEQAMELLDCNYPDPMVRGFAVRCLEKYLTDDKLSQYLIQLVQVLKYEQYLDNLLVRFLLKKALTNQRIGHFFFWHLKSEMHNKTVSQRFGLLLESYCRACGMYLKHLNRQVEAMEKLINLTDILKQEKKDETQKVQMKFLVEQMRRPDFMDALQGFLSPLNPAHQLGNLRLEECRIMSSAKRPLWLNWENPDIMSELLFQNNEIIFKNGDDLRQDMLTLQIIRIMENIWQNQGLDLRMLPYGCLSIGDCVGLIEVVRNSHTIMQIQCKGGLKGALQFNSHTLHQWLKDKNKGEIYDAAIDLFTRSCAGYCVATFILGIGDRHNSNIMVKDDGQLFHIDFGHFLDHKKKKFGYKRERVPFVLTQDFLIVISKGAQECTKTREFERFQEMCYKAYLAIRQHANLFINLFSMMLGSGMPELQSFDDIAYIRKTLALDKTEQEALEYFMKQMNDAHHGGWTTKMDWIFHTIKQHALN

Assay [14] deals with human Beta-secretase (BACE), BACE1 (gene 23621) (UniProt P56817). Kind of assay: NVS_ENZ_hBACE: NovaScreen (NVS) Enzymatic Assay for human Beta-secretase (BACE) (AID 2283140; active means hit-call score of the fitted dose curve at least 0.9, where 1 is the maximum;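 further: hits are inhibitors that reduce fluorescent substrate signal versus DMSO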). The method, boiled down:
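Enzyme from SF9 cells was incubated 1 hour with compound and fluorogenic substrate, activity read by fluorescence. Single-concentration duplicates at 25 uM preceded concentration-response follow-up; fitting relative to DMSO baseline.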

Assay [15] concerns the target human CYP2D6, CYP2D6 (gene 1565) (UniProt P10635). Kind of assay: NVS_ADME_hCYP2D6: NovaScreen (NVS) CYP450-related Enzyme Activity (ADME) Assay for human CYP2D6 (AID 2283107; active means hit-call score of the fitted dose curve at least 0.9, where 1 is the maximum). The method, boiled down: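 Compounds were first tested in duplicate at 10 uM against recombinant enzyme produced in insect cells, with substrate turnover measured by fluorescence after 1 hour. Decreased signal, referenced to acetonitrile vehicle, was taken as reduced enzyme activity. Active chemicals went on to concentration-response testing.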

Assay [16] has as its target human Caspase 5 (CASP5), CASP5 (gene 838) (UniProt P51878). Kind of assay: NVS_ENZ_hCASP5: NovaScreen (NVS) Enzymatic Assay for human Caspase 5 (CASP5) (AID 2283137; active means hit-call score of the fitted dose curve at least 0.9, where 1 is the maximum). The method, boiled down:
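Loss of fluorescent signal versus DMSO scored for E. coli-derived human CASP5 cleaving a fluorescent substrate, 2 h post-dosing; compounds first tested at 25 uM in duplicate, hits rerun in concentration series with 50 uM top concentration.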

Assay [17] addresses human CYP19A1, CYP19A1 (gene 1588) (UniProt P11511). Kind of assay: NVS_ADME_hCYP19A1: NovaScreen (NVS) CYP450-related Enzyme Activity (ADME) Assay for human CYP19A1 (AID 2283098; active means hit-call score of the fitted dose curve at least 0.9, where 1 is the maximum). The essentials:
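Primary testing was in duplicate at a single 10 uM concentration, with actives followed up in concentration-response series. Fluorescence read-out of recombinant enzyme activity at 0.5 h, cell-free. Acetonitrile was the negative-control baseline.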

For assay [18], the target named is human Matrix Metalloproteinase-9 (MMP9), MMP9 (gene 4318) (UniProt P14780). Kind of assay: NVS_ENZ_hMMP9: NovaScreen (NVS) Enzymatic Assay for human Matrix Metalloproteinase-9 (MMP9) (AID 2283190; active means hit-call score of the fitted dose curve at least 0.9, where 1 is the maximum;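 further: cell-free recombinant MMP9 protease activity read by fluorescent substrate signal; active means inhibition seen as loss of fluorescence signal versus DMSO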). The essentials:
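Cell-free recombinant MMP9 enzyme activity measured by fluorescence intensity 1 h after dosing. Primary screen in duplicate at 25 uM, actives followed in concentration series; loss of signal relative to DMSO.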

Assay [19] has as its target human Dual Specificity Protein Phosphatase 3 (DUSP3), DUSP3 (gene 1845) (UniProt P51452). Description: NVS_ENZ_hDUSP3: NovaScreen (NVS) Enzymatic Assay for human Dual Specificity Protein Phosphatase 3 (DUSP3) (AID 2283152; active means hit-call score of the fitted dose curve at least 0.9, where 1 is the maximum;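 further: phosphatase activity of recombinant human DUSP3 on a fluorogenic substrate without cells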). The essentials:
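Cell-free fluorescence-intensity enzyme activity assay with recombinant protein and substrate; loss of signal fitted relative to DMSO baseline. Primary screen in duplicate at 25 uM, actives then run in concentration series; measured 0 h after dosing.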

human Ephrin type-A Receptor 1 (EphA1), EPHA1 (gene 2041), sequence (P21709 whole entry, looked up): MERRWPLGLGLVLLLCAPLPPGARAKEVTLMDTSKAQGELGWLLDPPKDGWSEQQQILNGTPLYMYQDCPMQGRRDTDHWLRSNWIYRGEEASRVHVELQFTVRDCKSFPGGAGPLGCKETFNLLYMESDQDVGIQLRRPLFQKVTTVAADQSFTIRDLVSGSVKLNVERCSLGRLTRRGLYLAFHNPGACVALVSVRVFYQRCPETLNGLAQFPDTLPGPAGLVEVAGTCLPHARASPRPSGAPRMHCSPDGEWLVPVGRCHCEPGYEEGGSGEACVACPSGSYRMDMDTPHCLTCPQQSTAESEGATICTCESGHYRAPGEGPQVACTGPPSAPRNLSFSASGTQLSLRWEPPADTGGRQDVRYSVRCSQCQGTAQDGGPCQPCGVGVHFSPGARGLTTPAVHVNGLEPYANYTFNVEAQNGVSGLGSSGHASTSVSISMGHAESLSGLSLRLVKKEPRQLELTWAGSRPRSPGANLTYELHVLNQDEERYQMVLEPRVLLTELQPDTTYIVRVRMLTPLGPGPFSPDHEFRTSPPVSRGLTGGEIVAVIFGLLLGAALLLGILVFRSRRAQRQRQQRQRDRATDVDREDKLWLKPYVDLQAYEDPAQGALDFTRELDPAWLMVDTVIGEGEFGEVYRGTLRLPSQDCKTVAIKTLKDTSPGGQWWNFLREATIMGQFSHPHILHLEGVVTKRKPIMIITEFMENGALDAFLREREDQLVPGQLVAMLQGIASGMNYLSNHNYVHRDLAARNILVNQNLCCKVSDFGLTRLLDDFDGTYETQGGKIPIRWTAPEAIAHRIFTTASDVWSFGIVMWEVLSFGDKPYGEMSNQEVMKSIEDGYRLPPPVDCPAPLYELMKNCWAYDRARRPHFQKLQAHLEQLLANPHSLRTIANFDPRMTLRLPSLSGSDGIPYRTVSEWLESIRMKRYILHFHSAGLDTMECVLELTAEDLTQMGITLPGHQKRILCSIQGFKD
human Caspase 5 (CASP5), CASP5 (gene 838), sequence (P51878 whole entry, looked up): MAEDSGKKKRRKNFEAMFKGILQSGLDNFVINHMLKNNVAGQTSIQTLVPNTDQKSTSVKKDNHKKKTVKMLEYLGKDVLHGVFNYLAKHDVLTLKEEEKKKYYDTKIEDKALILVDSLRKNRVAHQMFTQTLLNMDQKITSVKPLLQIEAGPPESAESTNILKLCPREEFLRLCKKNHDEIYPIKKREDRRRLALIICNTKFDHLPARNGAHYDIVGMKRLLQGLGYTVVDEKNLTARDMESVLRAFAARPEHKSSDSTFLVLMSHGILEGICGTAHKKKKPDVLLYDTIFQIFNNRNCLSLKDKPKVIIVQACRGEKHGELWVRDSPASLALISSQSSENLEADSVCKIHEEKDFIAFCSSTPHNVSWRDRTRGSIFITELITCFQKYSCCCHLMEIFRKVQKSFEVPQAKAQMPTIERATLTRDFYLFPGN
E-selectin (Homo sapiens), sequence (P16581 whole entry, looked up): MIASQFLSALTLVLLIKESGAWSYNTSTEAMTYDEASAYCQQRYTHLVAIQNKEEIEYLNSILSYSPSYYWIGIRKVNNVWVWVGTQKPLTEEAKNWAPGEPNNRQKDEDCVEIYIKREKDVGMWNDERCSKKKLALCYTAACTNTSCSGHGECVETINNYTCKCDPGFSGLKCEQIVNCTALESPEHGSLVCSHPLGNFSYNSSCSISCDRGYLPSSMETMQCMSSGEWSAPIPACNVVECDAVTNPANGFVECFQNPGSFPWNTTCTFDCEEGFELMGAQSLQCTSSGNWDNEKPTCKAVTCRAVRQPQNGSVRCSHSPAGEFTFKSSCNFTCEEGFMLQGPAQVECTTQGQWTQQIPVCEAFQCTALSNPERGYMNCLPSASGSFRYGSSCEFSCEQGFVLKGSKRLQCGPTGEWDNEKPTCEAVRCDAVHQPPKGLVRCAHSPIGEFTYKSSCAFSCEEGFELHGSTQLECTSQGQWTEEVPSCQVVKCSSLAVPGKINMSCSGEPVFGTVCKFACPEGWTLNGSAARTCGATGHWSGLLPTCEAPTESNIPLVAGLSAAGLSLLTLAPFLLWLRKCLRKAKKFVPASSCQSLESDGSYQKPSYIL
human Matrix Metalloproteinase-9 (MMP9), MMP9 (gene 4318), sequence (P14780 whole entry, looked up): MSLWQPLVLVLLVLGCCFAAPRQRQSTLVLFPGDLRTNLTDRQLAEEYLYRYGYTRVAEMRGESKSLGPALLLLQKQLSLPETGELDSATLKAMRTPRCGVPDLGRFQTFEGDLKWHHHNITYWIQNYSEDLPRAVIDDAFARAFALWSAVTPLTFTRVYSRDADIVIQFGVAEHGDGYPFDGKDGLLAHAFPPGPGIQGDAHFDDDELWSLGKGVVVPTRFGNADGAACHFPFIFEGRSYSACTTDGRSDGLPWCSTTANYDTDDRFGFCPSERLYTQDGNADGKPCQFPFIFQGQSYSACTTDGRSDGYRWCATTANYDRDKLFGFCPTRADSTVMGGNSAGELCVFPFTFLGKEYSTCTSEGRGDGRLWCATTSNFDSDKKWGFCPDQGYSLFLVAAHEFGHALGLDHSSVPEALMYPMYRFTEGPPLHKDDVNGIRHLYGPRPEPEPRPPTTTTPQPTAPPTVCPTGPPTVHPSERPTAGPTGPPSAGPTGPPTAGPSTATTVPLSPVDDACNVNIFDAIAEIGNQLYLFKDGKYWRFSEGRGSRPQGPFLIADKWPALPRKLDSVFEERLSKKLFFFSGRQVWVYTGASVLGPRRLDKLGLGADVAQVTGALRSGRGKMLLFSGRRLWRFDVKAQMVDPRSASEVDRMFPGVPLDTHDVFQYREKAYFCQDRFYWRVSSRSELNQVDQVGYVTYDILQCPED
human CYP19A1, CYP19A1 (gene 1588), sequence (P11511 whole entry, looked up): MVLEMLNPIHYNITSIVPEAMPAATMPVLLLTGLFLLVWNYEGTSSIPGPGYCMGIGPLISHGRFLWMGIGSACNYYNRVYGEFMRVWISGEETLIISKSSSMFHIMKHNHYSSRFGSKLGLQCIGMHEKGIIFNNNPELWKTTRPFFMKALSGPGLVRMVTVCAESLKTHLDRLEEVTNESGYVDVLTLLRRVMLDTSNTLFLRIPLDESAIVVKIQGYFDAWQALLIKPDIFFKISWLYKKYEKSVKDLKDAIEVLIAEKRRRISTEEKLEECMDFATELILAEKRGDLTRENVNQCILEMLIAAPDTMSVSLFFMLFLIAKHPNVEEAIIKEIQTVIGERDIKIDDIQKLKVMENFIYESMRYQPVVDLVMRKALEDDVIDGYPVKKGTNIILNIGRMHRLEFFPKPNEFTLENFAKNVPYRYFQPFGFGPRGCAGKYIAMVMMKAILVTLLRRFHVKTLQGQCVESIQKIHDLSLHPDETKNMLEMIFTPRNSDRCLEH
human Beta-secretase (BACE), BACE1 (gene 23621), sequence (P56817 whole entry, looked up): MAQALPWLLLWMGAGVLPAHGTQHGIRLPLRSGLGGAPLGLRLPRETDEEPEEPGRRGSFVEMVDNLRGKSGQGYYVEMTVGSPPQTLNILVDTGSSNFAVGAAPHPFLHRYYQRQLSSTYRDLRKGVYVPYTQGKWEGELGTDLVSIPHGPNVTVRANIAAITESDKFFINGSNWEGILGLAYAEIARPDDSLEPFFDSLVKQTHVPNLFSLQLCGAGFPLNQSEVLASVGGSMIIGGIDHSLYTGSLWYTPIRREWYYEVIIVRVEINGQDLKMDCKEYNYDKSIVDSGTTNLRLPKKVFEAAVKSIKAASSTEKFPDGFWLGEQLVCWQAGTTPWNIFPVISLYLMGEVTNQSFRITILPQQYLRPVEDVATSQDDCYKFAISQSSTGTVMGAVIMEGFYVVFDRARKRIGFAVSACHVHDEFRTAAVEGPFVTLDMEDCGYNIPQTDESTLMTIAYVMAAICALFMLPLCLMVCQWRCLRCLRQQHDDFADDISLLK
human Dual Specificity Protein Phosphatase 3 (DUSP3), DUSP3 (gene 1845), sequence (P51452 whole entry, looked up): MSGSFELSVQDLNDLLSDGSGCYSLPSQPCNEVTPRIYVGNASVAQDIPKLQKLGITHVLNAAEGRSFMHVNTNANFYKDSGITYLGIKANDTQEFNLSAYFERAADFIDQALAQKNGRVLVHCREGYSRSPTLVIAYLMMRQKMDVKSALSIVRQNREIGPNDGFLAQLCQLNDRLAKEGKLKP

For orientation: AC50 means the concentration giving half of the maximal activity seen. Turning to `CC(C)(c1cc(Br)c(OCCO)c(Br)c1)c1cc(Br)c(OCCO)c(Br)c1`, the result in assay [1], in assay [6], in assay [7], in assay [9] and in assay [12] was inactive. Also, the AC50 in [2] is 5.1 µM (active); in [3] it was 13.3 µM (active); in assay [4], 2.31 µM (active); in [5], 1.44 µM (active); in [8], 0.479 µM (active); in assay [10], 0.879 µM (active). Further, the AC50 in assay [11] was 1.8 µM (active); in [13] it was 2.62 µM (active).
Consider `CCCCC(CC)COC(=O)c1ccccc1O` (stereo not given), for which the outcome in [1], in assay [2], in assay [3], in assay [4], in assay [5] and in assay [7] was inactive. Further, the result in assay [9] was inactive. For the same compound, the AC50 in assay [6] is 18.4 µM (active); in assay [8], 17.8 µM (active); in assay [14], 11.1 µM (active).
`O=Nc1ccc(O)cc1`: the result in [1], in [2], in [3], in assay [4], in [5] and in assay [6] was inactive. Besides, the result in [7], in assay [8] and in assay [9] was inactive. Moreover, the AC50 in assay [15] was 3.79 µM (active); in assay [16] it was 13.5 µM (active).
For `C=CCOCC(O)CCl` (stereo not given), the outcome in [1], in [2], in assay [3], in [4], in assay [5] and in assay [6] was inactive. The result in assay [7], in assay [8], in assay [9], in [16] and in assay [14] was inactive.
`CCCOC(=O)CCCCC(=O)OCCC`: the AC50 in assay [13] was 2 µM (active).
`CCCCCCCC/C=C\CCCCCCCC(=O)O`: in [17], the compound was called inactive.
`Cc1ccc(N)c([N+](=O)[O-])c1`: in assay [12], the AC50 was 43.4 µM (active). In assay [13], the compound was classed as inactive.
On to `CC(=O)[C@H]1[C@H](C#N)C[C@H]2[C@@H]3CC=C4C[C@@H](O)CC[C@]4(C)[C@H]3CC[C@@]21C`, for which the outcome in assay [17] was inactive.
In the case of `COc1ccc2nc(N)sc2c1`, the result in assay [1], in [2], in assay [3], in assay [4], in assay [5] and in assay [6] was inactive. In addition, the outcome in assay [7], in [8] and in [9] was inactive. Besides, the AC50 in [11] was 0.319 µM (active).
In the case of `C/C=C\C/C=C/CCCCCCCCOC(C)=O`, the AC50 is 30.4 µM (active) in assay [1]; 32.1 µM (active) in assay [2]; 20 µM (active) in [3]; 20 µM (active) in [4]; 29.5 µM (active) in assay [5]; 24.3 µM (active) in assay [6]. Also, the AC50 in assay [8] was 26.7 µM (active); in [10], 3.9 µM (active); in assay [11], 0.065 µM (active); in assay [18] it was 13.7 µM (active). Besides, the outcome in assay [7], in assay [9] and in [12] was inactive.
On to `N#[N+]c1ccc2c(S(=O)(=O)[O-])cccc2c1O`, for which the outcome in assay [1], in assay [2], in assay [3], in [4], in assay [5] and in assay [6] was inactive. In addition, the outcome in assay [7], in assay [8], in [9], in assay [12] and in assay [13] was inactive. Moreover, the AC50 in assay [15] is 3.97 µM (active); in assay [16], 9.03 µM (active); in assay [19], 14.9 µM (active).
On to `CNC(=S)N(C)C`, for which the results for the AC50 in assay [12] and in [18] were 18.6 µM (active) and 1.04 µM (active), respectively. The compound was called inactive in assay [13].
Take `CCCCC/C=C\C/C=C\CCCCCCCC(=O)OC`: the AC50 in assay [1] is 20 µM (active); in assay [2], 28.4 µM (active); in [3], 20 µM (active); in assay [5], 30.9 µM (active); in assay [6] it was 23.2 µM (active); in assay [7], 27.8 µM (active). Besides, the AC50 in assay [8] was 13.1 µM (active); in assay [11], 6.47 µM (active); in [16], 6.61 µM (active). In addition, the outcome in assay [9] was inactive.
